Assay results reported in PubChem BioAssay AID1159580 (chemical genetic matrix, 2015).
The whole screen tested about 5,500 compounds, of which about 2,000 (36%) were called active. Roughly 18% stayed inconclusive and do not appear here. No stated cut-off is given here; in the data, active means normalized growth mostly below about 0.91 (no sharp cut-off); inconclusive means no clear call, values can overlap the other calls; inactive means mostly above about 0.92. This is one part of the list.

Assay: chemical genetic growth profiling, strain panel (AID 1159580);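 further: tested at 20 µM; growth read once vehicle control cultures reached saturation at 30 °C; 1 = growth at the plate median or of vehicle wells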
Conditions: growth OD
[1] = S. cerevisiae deletion strains, locus YDR150W, strain NUM1, stronger effect = lower value
[2] = S. cerevisiae deletion strains, locus YMR307W, strain GAS1, stronger effect = lower value
[3] = S. cerevisiae deletion strains, locus YNL153C, strain GIM3, stronger effect = lower value
[4] = S. cerevisiae deletion strains, locus YNL322C, strain KRE1, stronger effect = lower value
[5] = S. cerevisiae deletion strains, locus YPL055C, strain LGE1, stronger effect = lower value

Measured: normalized growth

C[C@H]1OC[C@@H](C[N+](C)(C)C)O1
inactive: S. cerevisiae deletion strains, locus YAL040C, strain CLN3, stronger effect = lower value 1.01 | S. cerevisiae deletion strains, locus YCL061C, strain MRC1 (second series), stronger effect = lower value 1.01 | [1] 1 | S. cerevisiae deletion strains, locus YDR363W, strain ESC2, stronger effect = lower value 1.02 | S. cerevisiae deletion strains, locus YER002W, strain NOP16, stronger effect = lower value 1.04 | [2] 1 | [3] 1.02 | S. cerevisiae deletion strains, locus YNL175C, strain NOP13, stronger effect = lower value 1.02 | S. cerevisiae deletion strains, locus YNL197C, strain WHI3, stronger effect = lower value 1 | S. cerevisiae deletion strains, locus YNL224C, strain SQS1, stronger effect = lower value 1.02 | [4] 1.02 | S. cerevisiae deletion strains, locus YOR083W, strain WHI5 (second series), stronger effect = lower value 1.03 | [5] 1.05

CCc1cccc(C)c1N(C(=O)CCl)C(C)COC (centres undefined)
inactive: S. cerevisiae deletion strains, locus YAL013W, strain DEP1, stronger effect = lower value 1.01 | S. cerevisiae deletion strains, locus YBR021W, strain FUR4, stronger effect = lower value 0.996 | S. cerevisiae deletion strains, locus YBR229C, strain ROT2, stronger effect = lower value 1 | S. cerevisiae deletion strains, locus YCL029C, strain bik1, stronger effect = lower value 1.02 | S. cerevisiae deletion strains, locus YDL035C, strain GPR1, stronger effect = lower value 1.02 | S. cerevisiae deletion strains, locus YDL074C, strain BRE1, stronger effect = lower value 1.02 | S. cerevisiae deletion strains, locus YDL101C, strain DUN1, stronger effect = lower value 1.02 | S. cerevisiae deletion strains, locus YDL134C, strain PPH21, stronger effect = lower value 1.01 | S. cerevisiae deletion strains, locus YDL185W, strain tfp1, stronger effect = lower value 1.02 | S. cerevisiae deletion strains, locus YDL192W, strain arf1, stronger effect = lower value 1.02 | S. cerevisiae deletion strains, locus YDR101C, strain arx1, stronger effect = lower value 1.01 | [1] 1.01 | S. cerevisiae deletion strains, locus YDR162C, strain NBP2, stronger effect = lower value 1.01 | S. cerevisiae deletion strains, locus YDR318W, strain mcm21, stronger effect = lower value 1.01 | S. cerevisiae deletion strains, locus YDR388W, stronger effect = lower value 1.01 | S. cerevisiae deletion strains, locus YDR502C, strain sam2, stronger effect = lower value 1.02 | S. cerevisiae deletion strains, locus YEL061C, strain CIN8, stronger effect = lower value 1.01 | S. cerevisiae deletion strains, locus YER110C, stronger effect = lower value 1.02 | S. cerevisiae deletion strains, locus YER155C, strain BEM2, stronger effect = lower value 1.01 | S. cerevisiae deletion strains, locus YER167W, strain BCK2, stronger effect = lower value 1.02 | S. cerevisiae deletion strains, locus YGL078C, strain dbp3, stronger effect = lower value 1.01 | S. cerevisiae deletion strains, locus YGL086W, strain mad1, stronger effect = lower value 1.01 | S. cerevisiae deletion strains, locus YGL248W, strain PDE1, stronger effect = lower value 1.01 | S. cerevisiae deletion strains, locus YGR078C, strain PAC10, stronger effect = lower value 1.02 | S. cerevisiae deletion strains, locus YGR135W, strain pre9, stronger effect = lower value 1.01 | S. cerevisiae deletion strains, locus YGR229C, strain SMI1, stronger effect = lower value 1.03 | S. cerevisiae deletion strains, locus YGR252W, strain gcn5, stronger effect = lower value 1.01 | S. cerevisiae deletion strains, locus YHR030C, strain SLT2, stronger effect = lower value 1.01 | S. cerevisiae deletion strains, locus YHR079C, strain IRE1 (second series), stronger effect = lower value 1.02 | S. cerevisiae deletion strains, locus YHR094C, strain hxt1, stronger effect = lower value 1.02 | S. cerevisiae deletion strains, locus YHR129C, strain ARP1, stronger effect = lower value 1.01 | S. cerevisiae deletion strains, locus YHR200W, strain rpn10, stronger effect = lower value 1.02 | S. cerevisiae deletion strains, locus YIL066C, strain RNR3, stronger effect = lower value 1.02 | S. cerevisiae deletion strains, locus YIL073C, strain SPO22, stronger effect = lower value 1.05 | S. cerevisiae deletion strains, locus YIL125W, strain kgd1, stronger effect = lower value 1.02 | S. cerevisiae deletion strains, locus YIR030C, strain dcg1, stronger effect = lower value 1.02 | S. cerevisiae deletion strains, locus YJL095W, strain BCK1, stronger effect = lower value 0.991 | S. cerevisiae deletion strains, locus YJL134W, strain LCB3, stronger effect = lower value 1.02 | S. cerevisiae deletion strains, locus YJL168C, strain set2, stronger effect = lower value 1.01 | S. cerevisiae deletion strains, locus YJL187C, strain SWE1 (second series), stronger effect = lower value 1.01 | S. cerevisiae deletion strains, locus YJR043C, strain POL32, stronger effect = lower value 1.02 | S. cerevisiae deletion strains, locus YJR075W, strain HOC1, stronger effect = lower value 1.01 | S. cerevisiae deletion strains, locus YKL009W, strain mrt4, stronger effect = lower value 1.03 | S. cerevisiae deletion strains, locus YKL068W, stronger effect = lower value 1.01 | S. cerevisiae deletion strains, locus YKL085W, strain MDH1 (second series), stronger effect = lower value 1.02 | S. cerevisiae deletion strains, locus YKL085W, strain MDH1, stronger effect = lower value 1.02 | S. cerevisiae deletion strains, locus YKL190W, strain CNB1, stronger effect = lower value 1.02 | S. cerevisiae deletion strains, locus YKR001C, strain vps1, stronger effect = lower value 1.03 | S. cerevisiae deletion strains, locus YLR039C, strain RIC1, stronger effect = lower value 0.993 | S. cerevisiae deletion strains, locus YLR058C, strain SHM2, stronger effect = lower value 1.01 | S. cerevisiae deletion strains, locus YLR102C, strain apc9, stronger effect = lower value 1.02 | S. cerevisiae deletion strains, locus YLR262C, strain YPT6, stronger effect = lower value 1.03 | S. cerevisiae deletion strains, locus YLR268W, strain sec22, stronger effect = lower value 1.01 | S. cerevisiae deletion strains, locus YLR330W, strain CHS5, stronger effect = lower value 1.01 | S. cerevisiae deletion strains, locus YLR342W, strain FKS1 (second series), stronger effect = lower value 1.04 | S. cerevisiae deletion strains, locus YLR371W, strain rom2, stronger effect = lower value 1.02 | S. cerevisiae deletion strains, locus YLR418C, strain cdc73, stronger effect = lower value 1.01 | S. cerevisiae deletion strains, locus YML016C, strain PPZ1, stronger effect = lower value 1.01 | S. cerevisiae deletion strains, locus YML032C, strain rad52, stronger effect = lower value 0.992 | S. cerevisiae deletion strains, locus YML124C, strain tub3, stronger effect = lower value 1.02 | S. cerevisiae deletion strains, locus YMR078C, strain ctf18, stronger effect = lower value 1.02 | S. cerevisiae deletion strains, locus YMR223W, strain ubp8, stronger effect = lower value 1.02 | S. cerevisiae deletion strains, locus YMR263W, strain SAP30, stronger effect = lower value 1 | [2] 1 | S. cerevisiae deletion strains, locus YNL067W, strain RPL9B, stronger effect = lower value 1.01 | S. cerevisiae deletion strains, locus YNL128W, strain TEP1, stronger effect = lower value 1.01 | [3] 1.01 | S. cerevisiae deletion strains, locus YNL233W, strain BNI4, stronger effect = lower value 1.01 | S. cerevisiae deletion strains, locus YNL250W, strain rad50, stronger effect = lower value 1.01 | S. cerevisiae deletion strains, locus YNL271C, strain bni1, stronger effect = lower value 1.03 | S. cerevisiae deletion strains, locus YNL298W, strain CLA4, stronger effect = lower value 1.02 | S. cerevisiae deletion strains, locus YNL307C, strain MCK1, stronger effect = lower value 1.02 | [4] 1.01 | S. cerevisiae deletion strains, locus YNR052C, strain pop2, stronger effect = lower value 1.02 | S. cerevisiae deletion strains, locus YOL006C, strain TOP1, stronger effect = lower value 1.03 | S. cerevisiae deletion strains, locus YOL012C, strain htz1 0.819 | S. cerevisiae deletion strains, locus YOL147C, strain pex11, stronger effect = lower value 1.02 | S. cerevisiae deletion strains, locus YOR061W, strain CKA2, stronger effect = lower value 1.01 | S. cerevisiae deletion strains, locus YOR069W, strain VPS5, stronger effect = lower value 1.01 | S. cerevisiae deletion strains, locus YOR136W, strain idh2, stronger effect = lower value 1.01 | S. cerevisiae deletion strains, locus YOR144C, strain elg1, stronger effect = lower value 1.02 | S. cerevisiae deletion strains, locus YOR184W, strain ser1, stronger effect = lower value 1.03 | S. cerevisiae deletion strains, locus YOR316C, strain cot1, stronger effect = lower value 1.02 | [5] 1.03 | S. cerevisiae deletion strains, locus YPL241C, strain CIN2, stronger effect = lower value 1.02 | S. cerevisiae deletion strains, locus YPR119W, strain clb2, stronger effect = lower value 1.01 | S. cerevisiae deletion strains, locus YPR141C, strain kar3, stronger effect = lower value 1.02 | S. cerevisiae deletion strains, locus YPR163C, strain tif3, stronger effect = lower value 1.02 | S. cerevisiae deletion strains, locus YPR167C, strain met16, stronger effect = lower value 1.02 | S. cerevisiae deletion strains, strain wtn01, stronger effect = lower value 1.02 | S. cerevisiae strains, strain wild type, stronger effect = lower value 1
